Experimental data published in PubChem BioAssay (NCI).
The panel holds about 79,000 compounds, 15% with a hit somewhere; the sample as a whole holds those more often. Activity calls are given as the source filed them. Cut-off read from the data, not from the text of the source: active = growth inhibition above about 70%; inactive = the rest.

How the values were obtained:
[1] = NCI Yeast Anticancer Drug Screen. Data for the rad52 strain (AID 147);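 note: 0% = growth of vehicle-treated control cultures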; settings: S. cerevisiae rad52 mutant growth inhibition, active compounds read high
Summary of the method: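 DNA repair-defective yeast; compound exposure; growth scored against vehicle controls.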

[2] = NCI Yeast Anticancer Drug Screen. Data for the wt1 strain (AID 149);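 note: 0% = growth of vehicle-treated wt1 cultures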; settings: S. cerevisiae wt1 strain (SPY 50644) growth inhibition, active compounds read high
Summary of the method: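 Measured: growth of wt1 yeast under compound versus vehicle treatment, reported as inhibition.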

[3] = NCI Yeast Anticancer Drug Screen. Data for the rad50EPP+ strain (AID 151);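 note: 0% = growth of vehicle-treated control cultures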; settings: S. cerevisiae rad50 mutant strain, active compounds read high
Summary of the method: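 rad50EPP+ yeast treated with test compounds. Readout: growth vs vehicle control.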

[4] = NCI Yeast Anticancer Drug Screen. Data for the mgt1 strain (AID 153); settings: S. cerevisiae mgt1 mutant growth inhibition, active compounds read high
Summary of the method: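 Growth inhibition relative to vehicle controls was scored for the mgt1 yeast strain after compound exposure.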

[5] = NCI Yeast Anticancer Drug Screen. Data for the rad50 strain (AID 155);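 note: 0% = growth of vehicle-only cultures of the same strain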; settings: S. cerevisiae rad50 strain growth inhibition, active compounds read high
Summary of the method: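 Growth of the mutant yeast was measured after compound exposure and referenced to vehicle-treated cultures.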

[6] = NCI Yeast Anticancer Drug Screen. Data for the mec2-1 strain (AID 157); settings: S. cerevisiae mec2-1 strain, active compounds read high
Summary of the method: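 Growth inhibition is read against vehicle-treated controls after compound exposure of the mec2-1 yeast strain, which is defective in DNA damage repair or cell cycle control.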

[7] = NCI Yeast Anticancer Drug Screen. Data for the rad14 strain (AID 159);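 note: 0% = growth of vehicle-treated control cultures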; settings: S. cerevisiae rad14 strain growth inhibition, active compounds read high
Summary of the method: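 Here, inhibition of yeast growth was measured after compound exposure, using a strain with a genetic defect in DNA damage repair and vehicle-treated cultures as the reference.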

[8] = NCI Yeast Anticancer Drug Screen. Data for the sgs1 mgt1 strain (AID 161);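 note: 0% = growth of cultures given vehicle only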; settings: S. cerevisiae sgs1 mgt1 strain, active compounds read high
Summary of the method: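 Growth of a repair-deficient yeast mutant was monitored after compound treatment and expressed as inhibition relative to vehicle-treated cultures.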

[9] = NCI Yeast Anticancer Drug Screen. Data for the CLN2oe strain (AID 163);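 note: 0% = growth of vehicle-only control cultures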; settings: S. cerevisiae CLN2oe strain, active compounds read high
Summary of the method: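 Compound-treated yeast; growth vs vehicle ctrl = % inhibition. Genetically altered strain (cell-cycle control).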

[10] = NCI Yeast Anticancer Drug Screen. Data for the cln2 rad14 strain (AID 165);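 note: 0% = growth equal to vehicle treated cultures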; settings: S. cerevisiae cln2 rad14 strain, active compounds read high
Summary of the method: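 Growth inhibition, relative to vehicle-treated controls, is the read-out. The test organism is a yeast strain with defined genetic alterations, cln2 rad14.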

[11] = NCI Yeast Anticancer Drug Screen. Data for the bub3 strain (AID 167); settings: S. cerevisiae bub3 mutant strain, active compounds read high
Summary of the method: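 Whole-cell yeast assay. The mutant strain was incubated with compounds, and growth inhibition was determined by comparison with vehicle-treated cells.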

[12] = NCI Yeast Anticancer Drug Screen. Data for the mlh1 strain (AID 171);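 note: 0% = growth of vehicle-treated control cultures of the same strain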; settings: S. cerevisiae mlh1 strain growth inhibition, active compounds read high
Summary of the method: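 Compounds are applied to a genetically altered yeast strain, and its growth is compared with that of vehicle-treated cultures to give percent inhibition.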

[13] = NCI Yeast Anticancer Drug Screen. Data for the sgs1 strain (AID 173);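 note: 0% = growth of vehicle-only control cultures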; settings: S. cerevisiae sgs1 mutant, active compounds read high
Summary of the method: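 Compounds applied to genetically altered yeast; growth compared with vehicle-treated cultures to give % inhibition.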

[14] = NCI Yeast Anticancer Drug Screen. Data for the mlh1 rad18 strain (AID 175); settings: S. cerevisiae mlh1 rad18 strain growth inhibition, active compounds read high
Summary of the method: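 Cells of a genetically altered yeast strain, deficient in DNA damage repair, were treated with compound. Their growth was then compared with that of vehicle-treated cultures to give inhibition.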

[15] = NCI Yeast Anticancer Drug Screen. Data for the rad18 strain (AID 177); settings: S. cerevisiae rad18 mutant growth inhibition, active compounds read high
Summary of the method: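 Compounds are applied to a repair-deficient yeast strain, and growth is compared with that of vehicle-treated cultures to give percent inhibition.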

[16] = at 5.0 µM (retest, dose inferred, filed as 0.5)
[17] = at 50.0 µM (retest, dose inferred, filed as 5.0)

Measured: growth inhibition

COc1cc(/C=C2\NC(=O)N(/C=C3\C(=O)Oc4ccccc4C3=O)C2=O)ccc1O
inactive: [1]; at 1.2 µM -3% | [1]; at 3.7 µM 1% | [1]; at 11.0 µM 16% | [2]; at 1.2 µM 2% | [2]; at 3.7 µM 3% | [2]; at 11.0 µM 3% | [2]; at 33.0 µM 63% | [3]; at 1.2 µM -1% | [3]; at 3.7 µM -1% | [3]; at 11.0 µM 1% | [3]; at 33.0 µM 4% | [3]; at 100.0 µM 3% | [4]; at 1.2 µM -3% | [4]; at 3.7 µM -3% | [4]; at 11.0 µM 4% | [4]; at 33.0 µM 62% | [5]; at 1.2 µM -6% | [5]; at 3.7 µM -17% | [5]; [16] -1% | [5]; at 11.0 µM -9% | [6]; at 1.2 µM -1% | [6]; at 3.7 µM -3% | [6]; [16] -4% | [6]; at 11.0 µM 5% | [6]; at 33.0 µM 68% | [7]; at 1.2 µM -2% | [7]; at 3.7 µM -2% | [7]; at 11.0 µM 3% | [7]; at 33.0 µM 64% | [8]; [16] -11% | [9]; at 1.2 µM 0% | [9]; at 3.7 µM 1% | [9]; at 11.0 µM 15% | [10]; [16] 38% | [11]; at 1.2 µM -3% | [11]; at 3.7 µM -2% | [11]; [16] -16% | [11]; at 11.0 µM 1% | [11]; at 33.0 µM 69% | [12]; at 1.2 µM -1% | [12]; at 3.7 µM 0% | [12]; at 11.0 µM 6% | [13]; at 1.2 µM -1% | [13]; at 3.7 µM -1% | [13]; at 11.0 µM 14% | [14]; [16] 4% | [15]; at 1.2 µM -1% | [15]; at 3.7 µM -3% | [15]; at 11.0 µM -1%
active: [1]; at 33.0 µM 79% | [1]; at 100.0 µM 96% | [2]; at 100.0 µM 95% | [4]; at 100.0 µM 94% | [5]; at 33.0 µM 75% | [5]; [17] 95% | [5]; at 50.0 µM 88.4% | [5]; at 100.0 µM 95% | [6]; [17] 97% | [6]; at 50.0 µM 77.5% | [6]; at 100.0 µM 96% | [7]; at 100.0 µM 93% | [8]; [17] 92% | [8]; at 50.0 µM 93.9% | [9]; at 33.0 µM 86% | [9]; at 100.0 µM 96% | [10]; [17] 94% | [10]; at 50.0 µM 90% | [11]; [17] 90% | [11]; at 50.0 µM 90.8% | [11]; at 100.0 µM 93% | [12]; at 33.0 µM 82% | [12]; at 100.0 µM 96% | [13]; at 33.0 µM 89% | [13]; at 100.0 µM 97% | [14]; [17] 95% | [14]; at 50.0 µM 89.5% | [15]; at 33.0 µM 77% | [15]; at 100.0 µM 94%

CCCC(=O)Oc1c(C)cc([N+](=O)[O-])cc1[N+](=O)[O-]
active: [1]; at 11.0 µM 99% | [1]; at 33.0 µM 97% | [1]; at 100.0 µM 99% | [2]; at 11.0 µM 98% | [2]; at 33.0 µM 99% | [2]; at 100.0 µM 99% | [3]; at 3.7 µM 77% | [3]; at 11.0 µM 94% | [3]; at 33.0 µM 99% | [3]; at 100.0 µM 99% | [4]; at 33.0 µM 99% | [4]; at 100.0 µM 86% | [5]; at 11.0 µM 98% | [5]; at 33.0 µM 99% | [5]; [17] 99% | [5]; at 50.0 µM 99.4% | [5]; at 100.0 µM 99% | [6]; at 11.0 µM 99% | [6]; at 33.0 µM 99% | [6]; [17] 100% | [6]; at 50.0 µM 99.3% | [6]; at 100.0 µM 99% | [7]; at 11.0 µM 96% | [7]; at 33.0 µM 99% | [7]; at 100.0 µM 99% | [8]; [17] 99% | [8]; at 50.0 µM 99.4% | [9]; at 11.0 µM 94% | [9]; at 33.0 µM 99% | [9]; at 100.0 µM 99% | [10]; [17] 97% | [10]; at 50.0 µM 93.5% | [11]; at 11.0 µM 98% | [11]; at 33.0 µM 99% | [11]; [17] 99% | [11]; at 50.0 µM 99.5% | [11]; at 100.0 µM 99% | [12]; at 11.0 µM 99% | [12]; at 33.0 µM 99% | [12]; at 100.0 µM 99% | [14]; [17] 99% | [14]; at 50.0 µM 99.1% | [15]; at 11.0 µM 98% | [15]; at 33.0 µM 99% | [15]; at 100.0 µM 99%
inactive: [1]; at 1.2 µM 4% | [1]; at 3.7 µM 26% | [2]; at 1.2 µM 1% | [2]; at 3.7 µM 0% | [3]; at 1.2 µM 35% | [4]; at 1.2 µM 3% | [4]; at 3.7 µM 11% | [4]; at 11.0 µM 56% | [5]; at 1.2 µM 4% | [5]; at 3.7 µM 25% | [5]; [16] 14% | [6]; at 1.2 µM -1% | [6]; at 3.7 µM 21% | [6]; [16] 33% | [7]; at 1.2 µM 1% | [7]; at 3.7 µM 14% | [8]; [16] 39% | [9]; at 1.2 µM -11% | [9]; at 3.7 µM -2% | [10]; [16] -1% | [11]; at 1.2 µM 12% | [11]; at 3.7 µM 42% | [11]; [16] 40% | [12]; at 1.2 µM 2% | [12]; at 3.7 µM 12% | [14]; [16] 18% | [15]; at 1.2 µM 5% | [15]; at 3.7 µM 20%
